ELG1 DNA repair = qHTS screen for small molecules that inhibit ELG1-dependent DNA repair in human embryonic kidney (HEK293T) cells expressing luciferase-tagged ELG1; HEK293T ELG1-luciferase reporter, luminescence, 16 h; DNA damage induced by 5-fluorouridine; Potency, µM (top dose mostly 46.1 µM), for the others: at the top dose activity change, negative = inhibition, usual class: inhibitors; hit rate 2.3% among 330,000; note: % is set by controls: 0 for no effect and ±100 for the full control effect; nearly all actives have a fitted effect of over 55% in size
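Quantitative HTS, concentration-response format. 2,000 cells/well co-treated with 5-fluorouridine and compound, 16 hr in 5% CO2 at 37 °C; ONE-Glo luminescence read after 30 min.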
FLuc modulator = qHTS profiling assay for firefly luciferase inhibitor/activator using purifed enzyme and Km concentrations of substrates (counterscreen for miR-21 project) | purified FLuc, Km substrates, luminescence inhibition | Potency, µM (doses to about 57.5 µM), for inactives: at the highest dose activity change, negative = inhibition, usual class: inhibitors | hit rate 6.9% among 360,000;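 note: plate controls were vehicle for no effect and reference inhibitor for full effect; nearly all actives have a fitted effect of over 55% in size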
Target sequence (P08659 whole entry, looked up): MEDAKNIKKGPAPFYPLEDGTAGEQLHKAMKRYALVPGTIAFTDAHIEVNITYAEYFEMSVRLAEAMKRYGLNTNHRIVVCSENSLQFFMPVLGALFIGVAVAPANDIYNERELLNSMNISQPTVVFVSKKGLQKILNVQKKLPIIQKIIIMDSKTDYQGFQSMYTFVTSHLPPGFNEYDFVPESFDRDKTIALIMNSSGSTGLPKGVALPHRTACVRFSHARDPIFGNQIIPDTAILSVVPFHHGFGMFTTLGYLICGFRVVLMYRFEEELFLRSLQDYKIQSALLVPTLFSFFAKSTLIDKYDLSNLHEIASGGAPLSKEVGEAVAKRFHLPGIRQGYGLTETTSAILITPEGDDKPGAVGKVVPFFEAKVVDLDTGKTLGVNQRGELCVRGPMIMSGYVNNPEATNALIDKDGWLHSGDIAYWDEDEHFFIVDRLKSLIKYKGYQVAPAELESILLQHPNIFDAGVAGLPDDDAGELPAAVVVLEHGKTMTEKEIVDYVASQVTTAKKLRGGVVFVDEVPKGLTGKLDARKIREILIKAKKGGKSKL
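Purified P. pyralis luciferase (10nM final) with 10uM D-luciferin and 10uM ATP (Km levels) in 50mM Tris acetate pH 7.5, 10mM Mg acetate, 0.01% Tween-20, 0.05% BSA; qHTS 6-point titration, ~60 µM downward; luminescence read.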
SMN2 splice up = qHTS Assay for Enhancers of SMN2 Splice Variant Expression | HEK293 SMN2-luciferase splicing reporter, luminescence, 30-36 h | Potency, µM (series often up to 46.1 µM), for the others: at the highest dose activity change, positive = activation, hits mostly activators | hit rate 2.8% among 210,000 | AID 1458, 2008; note: % of control where 0% means no effect; nearly all actives have a fitted effect of over 55% in size
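qHTS luciferase splicing reporter: luminescence rises when SMN2 exon 7 is included in transfected HEK293 cells. Compound exposure lasted 30-36 h at 37C, with 4.5 mM final sodium butyrate as control, followed by a ONE-Glo read.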
Rab9 promoter act = qHTS Assay for Rab9 Promoter Activators; Huh7 Rab9 promoter-luciferase reporter, luminescence, 24 h; hit rate 2.8% among 320,000; Potency, µM (doses to about 9.22 µM), inactives show top-dose activation, negative = inhibition, most hits filed as activators; note: % of control where 0% means no effect; nearly all actives have a fitted effect of over 60% in size
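Luciferase signal after 10 min detection reagent at ambient indicates Rab9 promoter upregulation; stably transfected Huh7 cells were treated 24 h with compound in DMSO at 37 °C, 5% CO2.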
NPC1 prom act = qHTS Assay for NPC1 Promoter Activators; Huh7 NPC1 promoter luciferase reporter, 24 h; hit rate 2.4% among 320,000; AID 485313, 2010; Potency, µM (doses to about 9.22 µM), without a hit: top-dose activation, most hits filed as activators; note: % of control where 0% means no effect; nearly all actives have a fitted effect of over 60% in size
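Luminescence read-out of NPC1 promoter-driven luciferase in stably transfected Huh7 cells; compounds delivered in DMSO and left 24 h at 37C, 5% CO2, qHTS titration format.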
ELG1 genotoxic = qHTS screen for small molecules that induce genotoxicity in human embryonic kidney (HEK293T) cells expressing luciferase-tagged ELG1 | HEK293T ELG1-luciferase reporter, luminescence, 16 h | Potency, µM (titrated, usually from 46 µM), inactives show at the highest dose activity change, positive = activation, hits mostly activators | hit rate 1.3% among 330,000 | AID 504466, 2011; note: % of control where 0% means no effect; nearly all actives have a fitted effect of over 60% in size
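HEK293T cells expressing luciferase-tagged ELG1 were treated with compound or DMSO for 16 hr at 37°C. Luciferase activity was then read after 30 min with ONE-Glo at room temperature; rising signal flags genetic stress.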
* hit, by the source's call; [ ] = dose if it differs, or a comment. Sampled rows, rich in hits. Any-hit rate of the full collection: about 9.3%. Calls come from the whole dose curve; as a rule, active = well fitted curve in the direction sought with a large enough effect; inconclusive = small, poorly fitted or top-dose-only effect, or another doubt; inactive = no such curve, though single readings can be large; an effect the other way counts as inactive or inconclusive. Potency is the fitted concentration of half-maximal effect.

Screening CCOc1cc(N(CC)CC)ccc1/C=C(/C#N)c1nc2ccccc2[nH]1 returned ELG1 DNA repair inconclusive, FLuc modulator 9.53µM*, SMN2 splice up -46.7%, Rab9 promoter act inconclusive, NPC1 prom act 4.9% and ELG1 genotoxic -0.4%.
Screening O=C(c1ccc([N+](=O)[O-])cc1)N1c2ncnn2C2(CCCCC2)[C@@H]2CCCC[C@@H]21 returned FLuc modulator 1.8%.
`CN1CCN(c2ccc(NC(=O)c3ccc(-c4ccc(Cl)cc4)o3)cc2)CC1` gave ELG1 DNA repair inconclusive, FLuc modulator 23.9µM*, Rab9 promoter act -0.5%, NPC1 prom act 1.7% and ELG1 genotoxic -11.1%.
For Cc1ccc2nsnc2c1S(=O)(=O)N(Cc1ccco1)Cc1cc2cccc(C)c2[nH]c1=O the results were ELG1 DNA repair inconclusive, FLuc modulator 4.8%, SMN2 splice up -5.8%, Rab9 promoter act 0.8%, NPC1 prom act -2.7% and ELG1 genotoxic -6.0%.
`Cn1c(C(=O)OCC(=O)NCCc2ccccc2)cc2sccc21` gave ELG1 DNA repair 13.3%, FLuc modulator 3.1%, SMN2 splice up -3.0%, Rab9 promoter act -7.5%, NPC1 prom act -0.9% and ELG1 genotoxic -1.9%.
`COc1cccc(C(C(=O)NCc2ccccc2)N(C(=O)Cn2nnc3ccccc32)c2cccc(C(C)=O)c2)c1` (configuration not stated) gave FLuc modulator 1.8% and SMN2 splice up 1.8%.
`CC1CCCN(c2ccc(C(=O)Nc3ccc4c(c3)OCO4)cc2[N+](=O)[O-])C1` (configuration not stated) gave ELG1 DNA repair 20.6µM*, FLuc modulator inconclusive, SMN2 splice up 3.5%[1.84 µM], Rab9 promoter act 0.8%, NPC1 prom act -3.1% and ELG1 genotoxic -4.3%.
Screening COc1ccc(C2c3ccsc3CCN2C(=O)C(C)(C)C)cc1 (configuration not stated) returned ELG1 DNA repair inconclusive, FLuc modulator 0.5%, Rab9 promoter act 0.1%, NPC1 prom act -2.3% and ELG1 genotoxic -4.5%.
O=C(Nc1ccc(OCC(F)(F)C(F)F)c(C(F)(F)F)c1)c1ccccc1O was read as ELG1 DNA repair inconclusive, FLuc modulator 21.3µM*, SMN2 splice up -30.1%, Rab9 promoter act -35.2%, NPC1 prom act 0.3% and ELG1 genotoxic 13.9%.
For Cc1ccc(-c2cc(C(=O)N3CCOCC3)c3ccccc3n2)o1 the results were ELG1 DNA repair inconclusive and ELG1 genotoxic 7.9%.
O=c1[nH]c2ccccc2nc1/C=C/c1ccc(O)cc1 was read as ELG1 DNA repair inconclusive, FLuc modulator 6.75µM*, Rab9 promoter act 3.55µM*, NPC1 prom act inconclusive and ELG1 genotoxic inconclusive.
`COc1cc(NC(=O)Nc2cccc3cccnc23)cc(OC)c1OC` gave ELG1 DNA repair -22.7%, FLuc modulator 19µM*, Rab9 promoter act 6.6%, NPC1 prom act -2.0% and ELG1 genotoxic 5.8%.
For O=C(NC(=S)Nc1ccccc1N1CCOCC1)c1sc2ccccc2c1Cl the results were ELG1 DNA repair 14.9%, FLuc modulator 3.9%, SMN2 splice up -35.4%, Rab9 promoter act -5.2%, NPC1 prom act -0.6% and ELG1 genotoxic -2.2%.
`Cc1nc(-c2noc(-c3ccc(Cl)cc3)n2)c(C(F)(F)F)o1` gave ELG1 DNA repair 0.0%, FLuc modulator inconclusive, Rab9 promoter act 21.8%, NPC1 prom act 13.0% and ELG1 genotoxic 8.4%.
COc1cc(C2Nc3cccc4cccc(c34)N2)ccc1OC(C)=O was read as ELG1 DNA repair -1.8%, FLuc modulator 12µM*, SMN2 splice up 0.1%, Rab9 promoter act 14.7%, NPC1 prom act -0.3% and ELG1 genotoxic 3.7%.
For COc1cc(-c2cc(C(=O)Nc3ccc(N4CCOCC4)cc3)c3ccccc3n2)cc(OC)c1OC the results were ELG1 DNA repair 8.2µM*, FLuc modulator inconclusive, Rab9 promoter act -2.3%, NPC1 prom act -1.4% and ELG1 genotoxic -17.3%.
`CCOc1ccccc1NC(=O)CCc1nc(-c2cccc(C)c2)no1` gave FLuc modulator -15.5% and SMN2 splice up -6.3%.
Screening Cc1cc(C)nc(N/N=C/C(Cl)=C/c2ccccc2)n1 returned ELG1 DNA repair inconclusive, FLuc modulator 13.5µM*, SMN2 splice up -8.0%, Rab9 promoter act inconclusive, NPC1 prom act inconclusive and ELG1 genotoxic inconclusive.
For CCCn1c(C)cc(C(=O)CSc2nc3ccccc3c(=O)n2Cc2ccco2)c1C the results were ELG1 DNA repair inconclusive, FLuc modulator 5.36µM*, SMN2 splice up inconclusive, Rab9 promoter act 3.55µM*, NPC1 prom act 3.16µM* and ELG1 genotoxic inconclusive.
Screening Cc1cc(C(=O)COC(=O)Cn2c(C(F)(F)F)nc3ccccc32)c(C)n1Cc1ccco1 returned ELG1 DNA repair 5.9%, FLuc modulator 21.3µM*, SMN2 splice up -0.3%, Rab9 promoter act 7.1%, NPC1 prom act 0.0% and ELG1 genotoxic 4.6%.
Screening COCC(=O)N1CCc2nc(-c3ccccc3)c3c(c2C1)CO[C@@H](C)C3 returned SMN2 splice up 7.1%[9.22 µM].
For COc1cc(NC(=O)c2cc(C(C)C)on2)c(OC)cc1Cl the results were ELG1 DNA repair inconclusive, FLuc modulator -13.4%, SMN2 splice up 0.1%, Rab9 promoter act 3.2%, NPC1 prom act 10.1% and ELG1 genotoxic -8.5%.
COCCCn1c(C(=O)NCCN2CCOCC2)cc2c(=O)n3ccccc3nc21 was read as ELG1 DNA repair 7.5%, FLuc modulator 2.69µM*, Rab9 promoter act -2.4%, NPC1 prom act -4.0% and ELG1 genotoxic 9.8%.
For COc1ccc(NC(=O)/C=C/c2cccc(Br)c2)cn1 the results were ELG1 DNA repair inconclusive, FLuc modulator 13.5µM*, Rab9 promoter act inconclusive, NPC1 prom act inconclusive and ELG1 genotoxic -12.1%.
For CCCOc1ncnc2c1sc1nc3c(cc12)COC(C)(C)C3 the results were ELG1 DNA repair inconclusive, FLuc modulator inconclusive, Rab9 promoter act inconclusive, NPC1 prom act 29.7% and ELG1 genotoxic inconclusive.
